Test in all cases: DAPPL (digital affinity profiling via proximity ligation, sequencing); 10 mM Tris-HCl pH 7.5, 50 mM NaCl, 1 mM DTT, 4% glycerol, room temperature, 30 min; GST-TFs on glutathione beads, 16-mer random dsDNA library, 0.1% formaldehyde crosslink after washing; high values mean tight binding
Assay [1] has as its target SPI1 (Homo sapiens, UniProt P17947 1-270). As to conditions: protein: recombinant; tags: N-terminal GST; dsDNA, one strand shown. Put shortly: (§1)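 Binding signal is each hexamer's read frequency for a factor divided by its frequency in the tag-only sample. The factors were GST-fused human transcription factors from yeast, captured on glutathione beads, DNA-barcoded and pooled with that sample. Pools were incubated with 200 nmole of a random double-stranded 16-mer DNA library in Tris/NaCl/DTT/glycerol buffer at room temperature for 30 min, then washed, crosslinked with 0.1% formaldehyde, proximity-ligated with BsaI/T4 ligase (1 h, 37 °C), PCR-amplified and sequenced on an Illumina NextSeq500.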

Assay [2] concerns the target T1, FEV (Homo sapiens, UniProt Q99581 1-238).
T1 sequence: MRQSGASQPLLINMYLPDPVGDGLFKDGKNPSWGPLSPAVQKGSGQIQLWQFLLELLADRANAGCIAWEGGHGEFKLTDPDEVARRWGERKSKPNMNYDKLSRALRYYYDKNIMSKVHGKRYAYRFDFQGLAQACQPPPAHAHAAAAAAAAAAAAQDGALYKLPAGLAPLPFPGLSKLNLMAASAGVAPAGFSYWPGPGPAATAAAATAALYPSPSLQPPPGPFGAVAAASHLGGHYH
As to conditions: protein: recombinant; tags: N-terminal GST; dsDNA, one strand shown. Put shortly:
as §1

Assay [3] concerns the target T2, ELF5 (Homo sapiens, UniProt Q9UKW6-2 1-255).
T2 sequence: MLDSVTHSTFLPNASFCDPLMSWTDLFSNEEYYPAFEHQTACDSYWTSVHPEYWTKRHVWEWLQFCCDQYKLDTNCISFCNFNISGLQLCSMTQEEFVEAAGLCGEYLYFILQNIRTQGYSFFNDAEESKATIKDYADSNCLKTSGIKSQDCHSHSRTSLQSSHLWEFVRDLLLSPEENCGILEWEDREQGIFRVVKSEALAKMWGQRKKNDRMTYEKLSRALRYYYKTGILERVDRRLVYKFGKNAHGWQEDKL
As to conditions: protein: recombinant; tags: N-terminal GST; dsDNA, one strand shown. Put shortly:
as §1

Assay [4] concerns the target T3, ETV2 (Homo sapiens, UniProt O00321 1-342).
T3 sequence: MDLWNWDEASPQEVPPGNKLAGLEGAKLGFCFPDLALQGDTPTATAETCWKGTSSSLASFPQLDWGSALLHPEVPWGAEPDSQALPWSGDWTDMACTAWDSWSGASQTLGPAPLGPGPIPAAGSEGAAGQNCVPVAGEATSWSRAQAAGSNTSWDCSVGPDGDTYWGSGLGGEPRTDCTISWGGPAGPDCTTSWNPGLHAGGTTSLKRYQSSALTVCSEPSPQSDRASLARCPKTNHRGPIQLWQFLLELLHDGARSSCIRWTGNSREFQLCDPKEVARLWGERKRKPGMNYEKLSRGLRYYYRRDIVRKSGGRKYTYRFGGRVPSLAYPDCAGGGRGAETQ
As to conditions: protein: recombinant; tags: N-terminal GST; dsDNA, one strand shown. Put shortly:
as §1

Assay [5] deals with CRX (Homo sapiens, UniProt O43186 1-299). As to conditions: protein: recombinant; tags: N-terminal GST; dsDNA, one strand shown. Put shortly:
as §1

Assay [6] has as its target T4, FLI1 (Homo sapiens, UniProt Q01543 1-452).
T4 sequence: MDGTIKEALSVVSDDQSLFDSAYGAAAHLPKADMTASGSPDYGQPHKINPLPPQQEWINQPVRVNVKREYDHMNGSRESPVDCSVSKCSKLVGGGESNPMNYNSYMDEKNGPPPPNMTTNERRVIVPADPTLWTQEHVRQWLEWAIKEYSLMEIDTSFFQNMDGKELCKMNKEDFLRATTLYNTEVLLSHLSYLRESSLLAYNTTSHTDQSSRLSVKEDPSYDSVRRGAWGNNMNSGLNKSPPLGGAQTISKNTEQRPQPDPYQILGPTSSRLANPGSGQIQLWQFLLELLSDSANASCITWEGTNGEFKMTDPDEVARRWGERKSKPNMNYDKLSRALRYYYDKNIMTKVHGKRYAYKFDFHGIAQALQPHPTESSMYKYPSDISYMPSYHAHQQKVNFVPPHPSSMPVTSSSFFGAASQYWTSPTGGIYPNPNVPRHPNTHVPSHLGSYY
Particulars: protein: recombinant; tags: N-terminal GST; dsDNA, one strand shown. Put shortly:
as §1

The target in assay [7] is HSF1 (Homo sapiens, UniProt Q00613 1-529). Particulars: protein: recombinant; tags: N-terminal GST; chain copies: 3; dsDNA, one strand shown. Put shortly:
as §1

CRX, sequence (O43186 whole entry): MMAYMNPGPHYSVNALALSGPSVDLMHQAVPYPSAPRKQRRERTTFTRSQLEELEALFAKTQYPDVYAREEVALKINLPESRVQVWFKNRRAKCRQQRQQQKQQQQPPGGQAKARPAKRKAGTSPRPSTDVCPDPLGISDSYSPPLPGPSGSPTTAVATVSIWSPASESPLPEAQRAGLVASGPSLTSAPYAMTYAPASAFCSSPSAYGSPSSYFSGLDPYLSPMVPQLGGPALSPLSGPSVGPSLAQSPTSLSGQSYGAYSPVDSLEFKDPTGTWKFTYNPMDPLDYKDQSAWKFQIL
HSF1, sequence (Q00613 whole entry): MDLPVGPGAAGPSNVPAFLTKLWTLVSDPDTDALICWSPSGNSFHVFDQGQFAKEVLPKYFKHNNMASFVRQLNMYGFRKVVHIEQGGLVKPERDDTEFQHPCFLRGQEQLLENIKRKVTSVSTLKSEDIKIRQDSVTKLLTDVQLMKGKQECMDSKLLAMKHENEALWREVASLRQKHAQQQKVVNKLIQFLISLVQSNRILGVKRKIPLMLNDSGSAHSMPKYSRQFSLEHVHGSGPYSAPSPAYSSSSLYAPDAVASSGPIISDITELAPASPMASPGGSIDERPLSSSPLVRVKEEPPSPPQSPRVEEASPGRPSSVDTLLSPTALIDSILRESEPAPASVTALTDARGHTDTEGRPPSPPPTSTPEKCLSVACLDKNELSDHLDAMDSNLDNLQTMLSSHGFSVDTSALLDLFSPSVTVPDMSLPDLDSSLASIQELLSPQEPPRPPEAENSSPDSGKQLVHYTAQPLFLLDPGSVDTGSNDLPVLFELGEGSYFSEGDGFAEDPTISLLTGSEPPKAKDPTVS

As for GTGCCC, the binding signal in assay [1] is 1.07 fold enrichment (6-mer frequency, TF over GST control); in assay [2], 1 fold enrichment (6-mer frequency, TF over GST control).

As to GACCGG, the binding signal in assay [2] is 2.09 fold enrichment (6-mer frequency, TF over GST control); in assay [3], 1.08 fold enrichment (6-mer frequency, TF over GST control).

Consider ATAGGG, for which the binding signal in assay [1] was 1.19 fold enrichment (6-mer frequency, TF over GST control); in assay [4], 1.08 fold enrichment (6-mer frequency, TF over GST control); in assay [3], 1.02 fold enrichment (6-mer frequency, TF over GST control).

On to GGATAC, for which the binding signal in assay [4] is 1.01 fold enrichment (6-mer frequency, TF over GST control); in assay [3] it was 1.02 fold enrichment (6-mer frequency, TF over GST control).

For the sequence TATGAG, the binding signal in assay [5] was 1.1 fold enrichment (6-mer frequency, TF over GST control).

With GTCCGG, the binding signal is 1.15 fold enrichment (6-mer frequency, TF over GST control) in assay [2] and 1.06 fold enrichment (6-mer frequency, TF over GST control) in assay [3].

ATAGGC: the binding signal in assay [2] was 1.07 fold enrichment (6-mer frequency, TF over GST control); in assay [5], 1.14 fold enrichment (6-mer frequency, TF over GST control).

For the sequence GCCCGG, the binding signal was 1.04 fold enrichment (6-mer frequency, TF over GST control) in assay [2] and 1.05 fold enrichment (6-mer frequency, TF over GST control) in assay [3].

On to CAGTTC, for which the binding signal in assay [1] was 1.08 fold enrichment (6-mer frequency, TF over GST control); in assay [3], 1 fold enrichment (6-mer frequency, TF over GST control).

For the sequence CTGTAG, the binding signal in assay [3] is 1.01 fold enrichment (6-mer frequency, TF over GST control).

With ATCCGT, the binding signal in assay [2] is 1.1 fold enrichment (6-mer frequency, TF over GST control); in assay [5], 1.08 fold enrichment (6-mer frequency, TF over GST control); in assay [3], 1.17 fold enrichment (6-mer frequency, TF over GST control).

GTACCA: the binding signal in assay [1] is 1.11 fold enrichment (6-mer frequency, TF over GST control); in assay [2], 1.01 fold enrichment (6-mer frequency, TF over GST control).

Regarding GGACTT, the binding signal was 1.2 fold enrichment (6-mer frequency, TF over GST control) in assay [1]; 1.4 fold enrichment (6-mer frequency, TF over GST control) in assay [2]; 1.19 fold enrichment (6-mer frequency, TF over GST control) in assay [4]; 1.08 fold enrichment (6-mer frequency, TF over GST control) in assay [5]; 1.24 fold enrichment (6-mer frequency, TF over GST control) in assay [3].

Regarding TGGTCG, the binding signal in assay [4] was 1.08 fold enrichment (6-mer frequency, TF over GST control).

With AACGCA, the binding signal in assay [1] was 1.06 fold enrichment (6-mer frequency, TF over GST control); in assay [2], 1.11 fold enrichment (6-mer frequency, TF over GST control); in assay [4], 1.1 fold enrichment (6-mer frequency, TF over GST control); in assay [3] it was 1.04 fold enrichment (6-mer frequency, TF over GST control).

On to GAAACC, for which the binding signal in assay [2] was 1.08 fold enrichment (6-mer frequency, TF over GST control); in assay [4] it was 1.06 fold enrichment (6-mer frequency, TF over GST control); in assay [3], 1.03 fold enrichment (6-mer frequency, TF over GST control).

For the sequence CCACCG, the binding signal in assay [1] was 1.04 fold enrichment (6-mer frequency, TF over GST control); in assay [2] it was 1.26 fold enrichment (6-mer frequency, TF over GST control); in assay [3], 1.02 fold enrichment (6-mer frequency, TF over GST control).

As to AGCGTC, the binding signal is 1.06 fold enrichment (6-mer frequency, TF over GST control) in assay [1]; 1.04 fold enrichment (6-mer frequency, TF over GST control) in assay [2]; 1.04 fold enrichment (6-mer frequency, TF over GST control) in assay [3].

As for AACTGT, the binding signal in assay [4] is 1.15 fold enrichment (6-mer frequency, TF over GST control).

For TAGGCC, the binding signal in assay [2] was 1.05 fold enrichment (6-mer frequency, TF over GST control); in assay [5] it was 1.21 fold enrichment (6-mer frequency, TF over GST control).

Turning to GGCTAT, the binding signal in assay [1] was 1.03 fold enrichment (6-mer frequency, TF over GST control); in assay [2], 1.06 fold enrichment (6-mer frequency, TF over GST control); in assay [4] it was 1.06 fold enrichment (6-mer frequency, TF over GST control); in assay [3], 1.02 fold enrichment (6-mer frequency, TF over GST control).

Take GCCGGA: the binding signal in assay [2] is 1.59 fold enrichment (6-mer frequency, TF over GST control); in assay [3], 1.05 fold enrichment (6-mer frequency, TF over GST control).

Take TGAATC: the binding signal is 1.03 fold enrichment (6-mer frequency, TF over GST control) in assay [6]; 1.11 fold enrichment (6-mer frequency, TF over GST control) in assay [1]; 1.03 fold enrichment (6-mer frequency, TF over GST control) in assay [7]; 1.08 fold enrichment (6-mer frequency, TF over GST control) in assay [5].

On to ACCTAG, for which the binding signal in assay [6] was 1.01 fold enrichment (6-mer frequency, TF over GST control); in assay [1] it was 1.02 fold enrichment (6-mer frequency, TF over GST control); in assay [2] it was 1.03 fold enrichment (6-mer frequency, TF over GST control); in assay [7], 1.21 fold enrichment (6-mer frequency, TF over GST control).

Take ATAAGT: the binding signal was 1.08 fold enrichment (6-mer frequency, TF over GST control) in assay [6]; 1 fold enrichment (6-mer frequency, TF over GST control) in assay [1]; 1.28 fold enrichment (6-mer frequency, TF over GST control) in assay [7]; 1.05 fold enrichment (6-mer frequency, TF over GST control) in assay [4]; 1.79 fold enrichment (6-mer frequency, TF over GST control) in assay [5].

In the case of AGTCTC, the binding signal is 1.04 fold enrichment (6-mer frequency, TF over GST control) in assay [6]; 1.07 fold enrichment (6-mer frequency, TF over GST control) in assay [1]; 1 fold enrichment (6-mer frequency, TF over GST control) in assay [7].

In the case of AGATCT, the binding signal in assay [6] was 1.06 fold enrichment (6-mer frequency, TF over GST control); in assay [7] it was 1.47 fold enrichment (6-mer frequency, TF over GST control); in assay [4] it was 1.11 fold enrichment (6-mer frequency, TF over GST control); in assay [5] it was 1.33 fold enrichment (6-mer frequency, TF over GST control).

As for GCTAGT, the binding signal in assay [6] was 1.1 fold enrichment (6-mer frequency, TF over GST control); in assay [1], 1.13 fold enrichment (6-mer frequency, TF over GST control); in assay [2], 1.03 fold enrichment (6-mer frequency, TF over GST control); in assay [7], 1.12 fold enrichment (6-mer frequency, TF over GST control); in assay [4] it was 1.07 fold enrichment (6-mer frequency, TF over GST control).

Turning to TAGACT, the binding signal in assay [6] is 1.03 fold enrichment (6-mer frequency, TF over GST control); in assay [1] it was 1 fold enrichment (6-mer frequency, TF over GST control); in assay [7] it was 1.32 fold enrichment (6-mer frequency, TF over GST control); in assay [5] it was 1.27 fold enrichment (6-mer frequency, TF over GST control).

On to ATAAGA, for which the binding signal in assay [6] is 1.02 fold enrichment (6-mer frequency, TF over GST control); in assay [1], 1.13 fold enrichment (6-mer frequency, TF over GST control); in assay [2], 1.01 fold enrichment (6-mer frequency, TF over GST control); in assay [7] it was 1.54 fold enrichment (6-mer frequency, TF over GST control); in assay [4], 1.03 fold enrichment (6-mer frequency, TF over GST control); in assay [5], 1.97 fold enrichment (6-mer frequency, TF over GST control). The binding signal in assay [3] is 1.02 fold enrichment (6-mer frequency, TF over GST control).

On to GGATCT, for which the binding signal in assay [6] is 1.08 fold enrichment (6-mer frequency, TF over GST control); in assay [1] it was 1.02 fold enrichment (6-mer frequency, TF over GST control); in assay [7] it was 1.07 fold enrichment (6-mer frequency, TF over GST control); in assay [5], 1.15 fold enrichment (6-mer frequency, TF over GST control); in assay [3], 1.17 fold enrichment (6-mer frequency, TF over GST control).

The values above are taken from publication PMC7862700, “An all-to-all approach to the identification of sequence-specific readers for epigenetic DNA modifications on cytosine”.
